Screens as filed in PubChem BioAssay.
TDP1 cell noCPT: qHTS for Inhibitors of human tyrosyl-DNA phosphodiesterase 1 (TDP1): qHTS in cells in absence of CPT; DT40 Tdp1-/- hTDP1 cells, no CPT, ATP luminescence, 48 h; actives 15% (n = 420,000); Potency, µM (titrated, usually from 46.2 µM), for inactives: top-dose activity change, negative = growth inhibition, actives largely listed as inhibitors; further: potency means the concentration at half of the fitted maximal effect; nearly all actives have a fitted effect of over 55% in size
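Readout: luminescence from CellTiter-Glo after 30 min in the dark at RT. Cells: DT40 Tdp1-/- with stable hTDP1, 400/well. Exposure: compounds alone, ≥48 hr, 37 °C.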
HT1080 IDH1KD tx: qHTS for induction of synthetic lethality in tumor cells producing 2HG: qHTS for the HT-1080-IDH1KD cell line; HT-1080 IDH1 knockdown viability, ATP luminescence, 48 h; actives 2% (n = 360,000); Potency, µM (top dose mostly 46.1 µM), without a hit: top-dose activity, negative = toxicity, hits mostly cytotoxic;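 further: potency means the concentration at half of the fitted maximal effect; 0% = DMSO wells and -100% = cell-free medium wells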
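CellTiter-Glo luminescence after 48 h compound exposure at 37 degrees C of IDH1-knockdown HT-1080 cells in 5% FBS RPMI. %Activity scaled between DMSO wells and cell-free media wells, with curves fitted and assigned curve classes.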
IL-1B inflam inh: qHTS for Inhibitors of Inflammasome Signaling: IL-1-beta AlphaLISA Primary Screen. THP-1 LPS/ATP IL-1B secretion, AlphaLISA, 16 h; active compounds read low. activity change, % at 57.5 µM. actives 4.7% (n = 360,000). AID 743279, 2014; in the data active means activity change below about -50%; inconclusive means mostly about -30% to -49%
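THP-1 cells pretreated 1 hr with compounds (up to 57.5 uM final), then stimulated with LPS (250 ng/mL final) plus ATP (1.25 mM final); secreted IL-1B measured by AlphaLISA after 16 hr, decreased signal indicating inhibition.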
12-LOX inh: Primary qHTS assay for inhibitors of human arachidonate 12S-lipoxygenase (ALOX12): Round 2; Polyunsaturated fatty acid lipoxygenase ALOX12 (Homo sapiens), P18054; purified 12hLO, xylenol orange hydroperoxide absorbance; Potency, µM (top dose mostly 108 µM), inactives show at the highest dose activity change, negative = inhibition, hits mostly inhibitors; actives 1.1% (n = 580,000); AID 1671190, 2021; further: potency means the concentration at half of the fitted maximal effect
Target sequence (P18054 whole entry, looked up): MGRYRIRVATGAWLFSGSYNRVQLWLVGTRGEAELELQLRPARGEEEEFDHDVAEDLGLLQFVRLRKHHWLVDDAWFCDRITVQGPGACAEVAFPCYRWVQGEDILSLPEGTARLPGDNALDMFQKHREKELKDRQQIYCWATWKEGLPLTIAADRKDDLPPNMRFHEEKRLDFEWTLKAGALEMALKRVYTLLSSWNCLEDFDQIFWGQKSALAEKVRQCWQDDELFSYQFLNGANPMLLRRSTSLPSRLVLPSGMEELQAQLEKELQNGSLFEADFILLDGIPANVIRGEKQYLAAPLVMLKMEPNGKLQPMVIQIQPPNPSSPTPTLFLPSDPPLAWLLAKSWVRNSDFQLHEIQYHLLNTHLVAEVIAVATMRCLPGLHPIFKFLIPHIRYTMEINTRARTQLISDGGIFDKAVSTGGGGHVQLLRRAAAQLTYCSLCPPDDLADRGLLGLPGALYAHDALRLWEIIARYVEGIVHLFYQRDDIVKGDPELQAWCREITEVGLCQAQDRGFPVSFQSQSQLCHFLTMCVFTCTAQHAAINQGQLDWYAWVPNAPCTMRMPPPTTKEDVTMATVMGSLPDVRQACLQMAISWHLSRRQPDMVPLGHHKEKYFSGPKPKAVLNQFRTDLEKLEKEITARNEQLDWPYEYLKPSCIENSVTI
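Purified human 12hLO at 150 nM in 25 mM Hepes, 0.01% Triton X-100, pH 7.0, preincubated 15 min at room temperature with compound. Reaction started with 40 uM arachidonic acid, 30 min at room temperature. Hydroperoxide measured by Fe-xylenol orange, 573/405 nm absorbance ratio.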
HT1080-NT tox: qHTS for induction of synthetic lethality in tumor cells producing 2HG: qHTS for the HT-1080-NT fibrosarcoma cell line. HT-1080-NT fibrosarcoma viability, CellTiter-Glo ATP luminescence, 48 h. Potency, µM (doses to about 46.1 µM), inactives show at the top dose activity, negative = less viability, hits mostly cytotoxic. actives 1.6% (n = 360,000). AID 686970, 2013;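 further: NT is the 2HG producing partner of a matched IDH1 knockdown line; potency means the concentration at half of the fitted maximal effect; 0% = DMSO-treated cells and -100% = media-only wells without cells; nearly all actives have a fitted effect of over 55% in size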
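Viability by CellTiter-Glo luminescence after 48 h compound exposure at 37C of HT-1080-NT cells (750/well, RPMI, 5% FBS). % activity scaled between DMSO wells and medium-only wells, then curve-fitted and categorized by curve class.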
DT40 TDP1 CPT: qHTS for Inhibitors of human tyrosyl-DNA phosphodiesterase 1 (TDP1): qHTS in cells in presence of CPT; chicken DT40 Tdp1-/-;hTDP1 cells + 20 nM CPT, ATP luminescence, 48 h; AID 686979, 2013; Potency, µM (series often up to 46.2 µM), without a hit: at the top dose activity change, negative = growth inhibition, actives largely listed as inhibitors; actives 12% (n = 420,000); further: potency means the concentration at half of the fitted maximal effect; nearly all actives have a fitted effect of over 55% in size
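Cell growth measured by CellTiter-Glo luminescence after a minimum 48 h, 37 C compound exposure with 20 nM CPT in Tdp1-knockout DT40 cells stably expressing hTDP1, seeded 400/well; qHTS titration format.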
Starred values were filed as active, the others as inactive; ? = inconclusive; / = no result shown; ! = a repeat was not active; [ ] = remark or other dose. This excerpt belongs to a sample that is enriched for hits. Unless noted, the call rests on the fitted dose curve; in most records, active means well fitted curve in the direction sought with a large enough effect; inconclusive means small, poorly fitted or top-dose-only effect, or another doubt; inactive means no such curve, though single readings can be large; an effect the other way counts as inactive or inconclusive. Unless noted, on the % scale 0 is the no-effect control and ±100 the full control effect.

SMILES | TDP1 cell noCPT | HT1080 IDH1KD tx | IL-1B inflam inh | 12-LOX inh | HT1080-NT tox | DT40 TDP1 CPT
CCCNC(=O)CSc1nc(COc2ccccc2)nc2ccccc12 | ? | 12% | -67* | 5% | 1% | -1%
COc1cccc(CC(=O)NC2CCN(c3cc(-c4ccccc4)[nH]n3)CC2)c1 | / | / | / | 78% | / | /
COc1ccc2cc(CCNC(=O)c3ccc4c(c3)OCO4)c(=O)[nH]c2c1 | ? | -5% | -11 | -11% | -7% | ?
COc1ccc(-n2nc(C)c3c2NC(=O)CC3c2ccc(OC)c(OC)c2)nn1 (configuration not stated) | / | / | / | -27% | / | /
CCN(Cc1ccco1)C(=O)c1[nH]c2c(c1C)C(=O)CC(C)(C)C2 | / | / | / | 0% | / | /
O=C(Nc1ccccc1F)C1CC2CCC1C2 (configuration not stated) | / | / | / | 5% | / | /
COc1cccc(CN2CC3(CCN(C(=O)CSC(C)C)CC3)CC2=O)c1 | / | / | / | 20% | / | /
CNC(=O)CCC[C@@H]1[C@H]2CCCN3CCC[C@@H](CN1C(=O)NCCc1ccccc1)[C@@H]23 | / | / | / | 55% | / | /
CC/C(=C\C(=O)c1ccncc1)Nc1ccc(Br)cc1 | ? | -8% | -67* | 60% | 0% | ?
CC(C)N1CC=C2C(C#N)=C(N)C(C#N)(C#N)C(c3ccccc3)C2C1 (configuration not stated) | 14µM* | -5% | 0 | 0% | -15% | ?
CN(C(=O)CSc1cn(CC(=O)N2CCCCC2)c2ccccc12)c1ccccc1 | ? | / | / | 0% | / | ?
Cc1ccnc(NC(=O)CCC(=O)N(CC(=O)NCc2ccccc2)c2ccc3c(c2)OCO3)c1 | 23µM* | 20% | 5 | 13% | -1% | 7.3µM*
Cc1ccc(C)c(CN2CCC(CNC(=O)Nc3ccc(Br)cc3F)CC2)c1 | ? | ? | -83* | -51% | 16µM* | 10µM*
CCOCc1nc(C2CCCN(C(=O)c3ccc(C)s3)C2)no1 (configuration not stated) | / | / | / | 3% | / | /
Cc1cccc(Cn2c(NCCN3CCOCC3)nc3c2c(=O)n(C)c(=O)n3C)c1 | / | / | / | 6% | / | /
COc1ccc(-c2cc3ccc(OCC(=O)OC(C)(C)C)cc3oc2=O)cc1OC | / | / | / | 29% | / | /
CC(C)CCN1CCC(N2CCN(C(=O)CCc3ccccc3)CC2)C1=O (configuration not stated) | / | / | / | 3% | / | /
COc1ccc(-c2cc(C(F)(F)F)nc(SCC(=O)Nc3sc4c(c3C#N)CCC4)n2)cc1 | 5.8µM* | -2% | -8 | ? | 17% | ?
Cn1c(Cn2cccn2)nnc1C1CC(NC(=O)c2sccc2N)C1 (configuration not stated) | / | / | / | 10µM*! | / | /
CC(O)CNc1nc2c(c(=O)n(C)c(=O)n2C)n1Cc1c(Cl)cccc1Cl (configuration not stated) | / | / | / | 40% | / | /
COc1cccc(-c2nc(CS(=O)(=O)CC(=O)NCc3ccccc3OC)c(C)o2)c1 | 18µM* | -7% | -9 | 26% | -7% | ?
CN(C)CCN(C(=O)c1ccc2ccccc2c1)c1nc2cc3c(cc2s1)OCO3 | 23µM* | -5% | -5 | ? | -10% | ?
O=C(C[n+]1ccc2ccccc2c1)c1ccc(NC(=O)c2ccccc2)cc1 | 7.3µM* | -17% | ? | -19% | -13% | 5.8µM*
COC(=O)Oc1ccc(/C=C/C(=O)OC(C)C)cc1OC(=O)OC | 9.2µM* | 1% | 5 | -1% | -13% | ?
